# Assay results: article PMC7862700, “An all-to-all approach to the identification of sequence-specific readers for epigenetic DNA modifications on cytosine”
# How the values were obtained:
# Test in all cases: DAPPL (digital affinity profiling via proximity ligation, sequencing); 10 mM Tris-HCl pH 7.5, 50 mM NaCl, 1 mM DTT, 4% glycerol, room temperature, 30 min; GST-TFs on glutathione beads, 16-mer random dsDNA library, 0.1% formaldehyde crosslink after washing; high values mean tight binding
# FLI1 = molecular target: T1, FLI1 (Homo sapiens, UniProt Q01543 1-452); conditions: protein: recombinant; tags: N-terminal GST; dsDNA, one strand shown
# T1 sequence: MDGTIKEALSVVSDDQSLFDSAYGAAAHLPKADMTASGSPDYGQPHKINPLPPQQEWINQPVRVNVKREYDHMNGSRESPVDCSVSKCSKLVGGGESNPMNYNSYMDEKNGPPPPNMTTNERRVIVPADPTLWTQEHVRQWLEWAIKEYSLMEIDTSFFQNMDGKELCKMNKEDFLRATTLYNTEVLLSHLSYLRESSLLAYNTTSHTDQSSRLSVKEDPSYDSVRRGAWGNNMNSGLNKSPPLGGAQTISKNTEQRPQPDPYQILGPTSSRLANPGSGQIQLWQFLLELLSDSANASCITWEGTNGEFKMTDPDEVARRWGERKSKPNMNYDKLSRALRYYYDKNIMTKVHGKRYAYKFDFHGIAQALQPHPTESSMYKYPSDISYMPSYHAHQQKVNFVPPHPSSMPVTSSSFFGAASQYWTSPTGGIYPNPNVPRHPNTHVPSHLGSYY
# In short: (§1)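 In yeast, human transcription factors were expressed with a GST fusion, then pulled down on glutathione beads and given DNA barcodes. Pooled with a tag-only sample, they were exposed to 200 nmole of a 16-mer random double-stranded DNA library (Tris/NaCl/DTT/glycerol buffer, room temperature, 30 min), washed, crosslinked with 0.1% formaldehyde, proximity-ligated using BsaI/T4 ligase for 1 h at 37 °C, PCR-amplified and read on an Illumina NextSeq500. Each hexamer's frequency of reads for a factor, divided by the matching frequency for the tag-only sample, gives the binding signal.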
# ELK1 = molecular target: T2, ELK1 (Homo sapiens, UniProt P19419 1-428); conditions: protein: recombinant; tags: N-terminal GST; dsDNA, one strand shown
# T2 sequence: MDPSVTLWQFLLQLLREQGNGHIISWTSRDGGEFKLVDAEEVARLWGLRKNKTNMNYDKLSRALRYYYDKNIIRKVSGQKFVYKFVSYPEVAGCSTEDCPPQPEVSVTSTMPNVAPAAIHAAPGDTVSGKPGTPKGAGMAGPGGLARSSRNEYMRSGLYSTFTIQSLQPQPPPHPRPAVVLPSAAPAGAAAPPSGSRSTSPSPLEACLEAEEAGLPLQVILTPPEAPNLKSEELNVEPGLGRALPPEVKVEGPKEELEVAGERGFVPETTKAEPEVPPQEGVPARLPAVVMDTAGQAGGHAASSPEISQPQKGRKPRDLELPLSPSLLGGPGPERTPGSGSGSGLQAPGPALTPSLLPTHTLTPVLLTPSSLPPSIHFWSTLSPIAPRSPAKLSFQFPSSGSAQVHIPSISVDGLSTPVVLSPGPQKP
# In short: as §1
# GABPA = molecular target: T3, GABPA (Homo sapiens, UniProt Q06546 1-454); conditions: protein: recombinant; tags: N-terminal GST; dsDNA, one strand shown
# T3 sequence: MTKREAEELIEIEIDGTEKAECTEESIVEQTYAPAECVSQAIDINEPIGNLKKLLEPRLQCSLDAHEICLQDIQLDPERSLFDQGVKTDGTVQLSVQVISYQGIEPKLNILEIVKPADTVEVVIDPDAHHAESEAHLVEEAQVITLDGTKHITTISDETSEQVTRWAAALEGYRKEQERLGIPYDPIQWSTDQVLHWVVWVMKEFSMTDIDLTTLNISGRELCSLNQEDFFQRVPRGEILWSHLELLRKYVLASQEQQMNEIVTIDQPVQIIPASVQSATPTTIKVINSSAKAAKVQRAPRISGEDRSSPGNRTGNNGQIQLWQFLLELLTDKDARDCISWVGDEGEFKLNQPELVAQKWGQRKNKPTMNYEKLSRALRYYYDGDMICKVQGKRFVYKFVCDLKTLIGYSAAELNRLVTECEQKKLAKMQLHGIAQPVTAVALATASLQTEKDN
# In short: as §1
# ERG = molecular target: T4, ERG (Homo sapiens, UniProt P11308 1-479); conditions: protein: recombinant; tags: N-terminal GST; dsDNA, one strand shown
# T4 sequence: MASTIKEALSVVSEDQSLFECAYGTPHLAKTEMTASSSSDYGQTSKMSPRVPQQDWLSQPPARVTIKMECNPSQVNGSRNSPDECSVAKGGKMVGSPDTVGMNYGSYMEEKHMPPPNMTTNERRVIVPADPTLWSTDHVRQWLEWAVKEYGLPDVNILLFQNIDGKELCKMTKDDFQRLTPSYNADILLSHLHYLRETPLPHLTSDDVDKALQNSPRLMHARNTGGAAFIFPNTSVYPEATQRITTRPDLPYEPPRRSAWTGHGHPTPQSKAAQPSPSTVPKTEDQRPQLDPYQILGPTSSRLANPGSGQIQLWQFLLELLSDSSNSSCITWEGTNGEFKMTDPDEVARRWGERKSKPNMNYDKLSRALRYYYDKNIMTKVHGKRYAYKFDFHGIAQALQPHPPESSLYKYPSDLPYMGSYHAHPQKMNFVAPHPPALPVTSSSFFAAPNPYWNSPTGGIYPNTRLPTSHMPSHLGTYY
# In short: as §1
# ELF1 = ELF1 (Homo sapiens, UniProt P32519 1-619); conditions: protein: recombinant; tags: N-terminal GST; dsDNA, one strand shown
# In short: as §1
# EHF = molecular target: T5, EHF (Homo sapiens, UniProt Q9NZC4 1-300); conditions: protein: recombinant; tags: N-terminal GST; dsDNA, one strand shown
# T5 sequence: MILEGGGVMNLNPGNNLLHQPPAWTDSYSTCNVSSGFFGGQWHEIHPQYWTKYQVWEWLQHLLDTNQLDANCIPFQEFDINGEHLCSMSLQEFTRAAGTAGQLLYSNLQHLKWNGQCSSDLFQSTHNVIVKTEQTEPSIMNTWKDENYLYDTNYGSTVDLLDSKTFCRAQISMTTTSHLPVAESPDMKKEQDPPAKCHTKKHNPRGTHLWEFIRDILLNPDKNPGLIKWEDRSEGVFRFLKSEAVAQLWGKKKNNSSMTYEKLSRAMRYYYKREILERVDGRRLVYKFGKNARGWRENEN
# In short: as §1
# SPI1 = SPI1 (Homo sapiens, UniProt P17947 1-270); conditions: protein: recombinant; tags: N-terminal GST; dsDNA, one strand shown
# In short: as §1
# SPIB = SPIB (Homo sapiens, UniProt Q01892 1-262); conditions: protein: recombinant; tags: N-terminal GST; dsDNA, one strand shown
# In short: as §1
# ELK3 = molecular target: T6, ELK3 (Homo sapiens, UniProt P41970 1-407); conditions: protein: recombinant; tags: N-terminal GST; dsDNA, one strand shown
# T6 sequence: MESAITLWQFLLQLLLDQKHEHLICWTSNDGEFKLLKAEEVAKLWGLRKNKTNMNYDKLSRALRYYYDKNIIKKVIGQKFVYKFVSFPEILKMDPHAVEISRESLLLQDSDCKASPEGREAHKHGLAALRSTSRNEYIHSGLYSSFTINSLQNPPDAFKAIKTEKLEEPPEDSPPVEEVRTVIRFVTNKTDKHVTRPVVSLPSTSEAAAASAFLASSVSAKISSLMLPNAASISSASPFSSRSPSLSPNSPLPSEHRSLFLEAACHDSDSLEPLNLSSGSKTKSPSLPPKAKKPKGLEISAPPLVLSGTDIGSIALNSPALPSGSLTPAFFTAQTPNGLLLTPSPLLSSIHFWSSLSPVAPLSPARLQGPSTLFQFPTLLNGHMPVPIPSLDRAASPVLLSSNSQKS
# In short: as §1
# FEV = molecular target: T7, FEV (Homo sapiens, UniProt Q99581 1-238); conditions: protein: recombinant; tags: N-terminal GST; dsDNA, one strand shown
# T7 sequence: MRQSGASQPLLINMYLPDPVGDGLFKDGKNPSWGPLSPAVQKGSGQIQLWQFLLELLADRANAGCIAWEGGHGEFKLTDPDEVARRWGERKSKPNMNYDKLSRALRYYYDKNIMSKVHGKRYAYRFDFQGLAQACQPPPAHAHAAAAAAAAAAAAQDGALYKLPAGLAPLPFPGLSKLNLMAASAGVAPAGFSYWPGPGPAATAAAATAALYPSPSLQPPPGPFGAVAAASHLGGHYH
# In short: as §1
# ETV5 = ETV5 (Homo sapiens, UniProt P41161 1-510); conditions: protein: recombinant; tags: N-terminal GST; dsDNA, one strand shown
# In short: as §1
# HSF1 = HSF1 (Homo sapiens, UniProt Q00613 1-529); conditions: protein: recombinant; tags: N-terminal GST; chain copies: 3; dsDNA, one strand shown
# In short: as §1
# SPIC = molecular target: T8, SPIC (Homo sapiens, UniProt Q8N5J4 1-248); conditions: protein: recombinant; tags: N-terminal GST; dsDNA, one strand shown
# T8 sequence: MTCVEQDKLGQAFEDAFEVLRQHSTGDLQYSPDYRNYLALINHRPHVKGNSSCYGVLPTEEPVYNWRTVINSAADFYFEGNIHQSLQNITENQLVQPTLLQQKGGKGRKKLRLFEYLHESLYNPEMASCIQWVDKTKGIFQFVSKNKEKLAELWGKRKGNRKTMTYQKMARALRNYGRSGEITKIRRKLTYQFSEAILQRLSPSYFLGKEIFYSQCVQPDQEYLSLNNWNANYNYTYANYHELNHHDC
# In short: as §1
# ELF4 = ELF4 (Homo sapiens, UniProt Q99607 1-663); conditions: protein: recombinant; tags: N-terminal GST; dsDNA, one strand shown
# In short: as §1
# ELK4 = molecular target: T9, ELK4 (Homo sapiens, UniProt P28324-2 1-405); conditions: protein: recombinant; tags: N-terminal GST; dsDNA, one strand shown
# T9 sequence: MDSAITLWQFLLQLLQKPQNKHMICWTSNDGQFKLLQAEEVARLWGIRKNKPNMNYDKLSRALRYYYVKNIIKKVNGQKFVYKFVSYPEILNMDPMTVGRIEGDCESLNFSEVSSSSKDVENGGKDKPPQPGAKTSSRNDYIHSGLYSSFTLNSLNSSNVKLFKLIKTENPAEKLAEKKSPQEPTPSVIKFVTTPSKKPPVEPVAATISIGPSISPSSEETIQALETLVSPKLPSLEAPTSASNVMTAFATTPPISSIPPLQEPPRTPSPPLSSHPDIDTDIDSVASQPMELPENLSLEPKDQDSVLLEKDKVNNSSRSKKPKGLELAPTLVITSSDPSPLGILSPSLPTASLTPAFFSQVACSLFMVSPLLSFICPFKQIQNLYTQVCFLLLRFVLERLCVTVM
# In short: as §1
# ETV2 = molecular target: T10, ETV2 (Homo sapiens, UniProt O00321 1-342); conditions: protein: recombinant; tags: N-terminal GST; dsDNA, one strand shown
# T10 sequence: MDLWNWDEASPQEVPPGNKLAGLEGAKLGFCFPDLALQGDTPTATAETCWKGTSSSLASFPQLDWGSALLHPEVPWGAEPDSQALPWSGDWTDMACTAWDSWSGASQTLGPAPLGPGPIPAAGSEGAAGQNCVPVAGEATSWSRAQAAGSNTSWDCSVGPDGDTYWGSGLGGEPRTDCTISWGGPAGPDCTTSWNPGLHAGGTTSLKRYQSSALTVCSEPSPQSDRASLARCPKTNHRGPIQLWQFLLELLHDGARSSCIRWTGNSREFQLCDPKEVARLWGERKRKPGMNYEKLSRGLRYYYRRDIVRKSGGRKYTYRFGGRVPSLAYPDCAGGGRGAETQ
# In short: as §1
# ELF3 = molecular target: T11, ELF3 (Homo sapiens, UniProt P78545 1-371); conditions: protein: recombinant; tags: N-terminal GST; dsDNA, one strand shown
# T11 sequence: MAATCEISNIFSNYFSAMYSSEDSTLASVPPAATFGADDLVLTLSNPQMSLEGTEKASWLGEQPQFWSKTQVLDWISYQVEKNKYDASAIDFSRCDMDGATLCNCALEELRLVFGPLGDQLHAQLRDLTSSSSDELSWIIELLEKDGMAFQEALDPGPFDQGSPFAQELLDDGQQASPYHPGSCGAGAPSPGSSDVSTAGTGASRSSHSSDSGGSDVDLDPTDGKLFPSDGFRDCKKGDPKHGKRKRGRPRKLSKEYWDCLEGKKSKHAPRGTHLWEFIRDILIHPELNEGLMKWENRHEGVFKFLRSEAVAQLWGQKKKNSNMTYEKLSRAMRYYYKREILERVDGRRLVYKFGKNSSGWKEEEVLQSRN
# In short: as §1
# ETV1 = ETV1 (Homo sapiens, UniProt P50549 1-477); conditions: protein: recombinant; tags: N-terminal GST; dsDNA, one strand shown
# In short: as §1
# Sequence of SPIB (Q01892 whole entry): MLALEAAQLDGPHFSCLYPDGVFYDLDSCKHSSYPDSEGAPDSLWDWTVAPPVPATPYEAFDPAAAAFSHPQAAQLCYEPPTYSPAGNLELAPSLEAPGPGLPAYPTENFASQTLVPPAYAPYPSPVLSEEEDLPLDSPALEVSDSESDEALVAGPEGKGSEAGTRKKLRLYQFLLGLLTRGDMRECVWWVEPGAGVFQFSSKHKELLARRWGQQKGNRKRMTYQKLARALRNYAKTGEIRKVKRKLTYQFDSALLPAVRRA
# Sequence of HSF1 (Q00613 whole entry): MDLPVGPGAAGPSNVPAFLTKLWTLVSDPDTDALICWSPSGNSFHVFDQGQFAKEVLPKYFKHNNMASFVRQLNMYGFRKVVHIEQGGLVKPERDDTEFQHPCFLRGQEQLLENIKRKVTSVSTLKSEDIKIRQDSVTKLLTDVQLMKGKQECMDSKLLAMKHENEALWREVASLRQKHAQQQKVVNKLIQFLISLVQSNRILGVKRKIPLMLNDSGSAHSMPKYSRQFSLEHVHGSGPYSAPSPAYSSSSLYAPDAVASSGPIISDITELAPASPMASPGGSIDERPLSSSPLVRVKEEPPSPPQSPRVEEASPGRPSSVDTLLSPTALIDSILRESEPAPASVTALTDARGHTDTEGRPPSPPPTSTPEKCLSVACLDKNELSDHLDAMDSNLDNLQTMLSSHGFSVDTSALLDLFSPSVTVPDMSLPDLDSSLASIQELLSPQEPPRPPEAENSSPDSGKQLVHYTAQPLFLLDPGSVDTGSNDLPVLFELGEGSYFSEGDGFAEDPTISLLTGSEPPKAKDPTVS
# Sequence of ELF4 (Q99607 whole entry): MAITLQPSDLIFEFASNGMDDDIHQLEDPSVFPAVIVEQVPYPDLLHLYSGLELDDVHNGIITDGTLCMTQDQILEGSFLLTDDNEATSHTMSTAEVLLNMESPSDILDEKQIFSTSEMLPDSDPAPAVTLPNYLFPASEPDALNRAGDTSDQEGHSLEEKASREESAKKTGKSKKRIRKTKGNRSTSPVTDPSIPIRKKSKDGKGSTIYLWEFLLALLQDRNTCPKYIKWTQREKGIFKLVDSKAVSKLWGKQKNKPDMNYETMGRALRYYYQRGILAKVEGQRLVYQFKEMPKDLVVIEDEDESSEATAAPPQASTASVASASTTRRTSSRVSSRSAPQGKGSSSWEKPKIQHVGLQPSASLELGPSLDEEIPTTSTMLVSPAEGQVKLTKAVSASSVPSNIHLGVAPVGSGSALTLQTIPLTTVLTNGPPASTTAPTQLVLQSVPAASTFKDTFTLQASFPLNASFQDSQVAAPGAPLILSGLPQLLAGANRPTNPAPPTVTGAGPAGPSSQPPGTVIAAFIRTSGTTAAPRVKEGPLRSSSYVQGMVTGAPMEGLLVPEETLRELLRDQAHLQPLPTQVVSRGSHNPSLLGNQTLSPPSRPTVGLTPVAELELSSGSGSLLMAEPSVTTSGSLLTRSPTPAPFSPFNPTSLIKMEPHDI
# Sequence of ELF1 (P32519 whole entry): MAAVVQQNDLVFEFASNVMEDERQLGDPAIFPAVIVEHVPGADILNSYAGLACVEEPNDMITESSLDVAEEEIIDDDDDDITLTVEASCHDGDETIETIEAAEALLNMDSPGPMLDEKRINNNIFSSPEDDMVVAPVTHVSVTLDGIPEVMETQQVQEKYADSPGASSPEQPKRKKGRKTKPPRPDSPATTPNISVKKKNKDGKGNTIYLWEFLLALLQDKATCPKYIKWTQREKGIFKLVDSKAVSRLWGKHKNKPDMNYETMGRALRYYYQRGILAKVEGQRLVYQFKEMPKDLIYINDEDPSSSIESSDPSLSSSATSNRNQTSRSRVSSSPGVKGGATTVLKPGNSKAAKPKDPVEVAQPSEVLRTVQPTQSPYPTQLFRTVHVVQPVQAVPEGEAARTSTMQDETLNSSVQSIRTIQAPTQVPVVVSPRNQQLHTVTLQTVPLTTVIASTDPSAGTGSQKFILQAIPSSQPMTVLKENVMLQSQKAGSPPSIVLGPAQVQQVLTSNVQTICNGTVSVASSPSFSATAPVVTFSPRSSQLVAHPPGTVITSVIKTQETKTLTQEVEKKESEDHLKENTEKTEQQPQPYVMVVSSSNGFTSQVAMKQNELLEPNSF
# Sequence of ETV5 (P41161 whole entry): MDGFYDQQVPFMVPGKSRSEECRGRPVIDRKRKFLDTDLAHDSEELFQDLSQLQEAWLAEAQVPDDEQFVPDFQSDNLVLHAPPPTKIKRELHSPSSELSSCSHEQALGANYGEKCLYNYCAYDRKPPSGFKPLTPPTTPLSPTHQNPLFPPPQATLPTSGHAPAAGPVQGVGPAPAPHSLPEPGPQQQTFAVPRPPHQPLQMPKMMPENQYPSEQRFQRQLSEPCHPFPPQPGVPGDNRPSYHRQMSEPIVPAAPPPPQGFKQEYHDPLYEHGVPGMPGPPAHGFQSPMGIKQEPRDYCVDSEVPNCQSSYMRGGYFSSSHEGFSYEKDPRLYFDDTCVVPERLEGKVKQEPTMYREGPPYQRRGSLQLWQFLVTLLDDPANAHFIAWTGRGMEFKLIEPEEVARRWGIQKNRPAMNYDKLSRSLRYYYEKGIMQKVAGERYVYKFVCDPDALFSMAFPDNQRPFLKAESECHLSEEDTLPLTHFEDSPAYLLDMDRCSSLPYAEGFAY
# Sequence of ETV1 (P50549 whole entry): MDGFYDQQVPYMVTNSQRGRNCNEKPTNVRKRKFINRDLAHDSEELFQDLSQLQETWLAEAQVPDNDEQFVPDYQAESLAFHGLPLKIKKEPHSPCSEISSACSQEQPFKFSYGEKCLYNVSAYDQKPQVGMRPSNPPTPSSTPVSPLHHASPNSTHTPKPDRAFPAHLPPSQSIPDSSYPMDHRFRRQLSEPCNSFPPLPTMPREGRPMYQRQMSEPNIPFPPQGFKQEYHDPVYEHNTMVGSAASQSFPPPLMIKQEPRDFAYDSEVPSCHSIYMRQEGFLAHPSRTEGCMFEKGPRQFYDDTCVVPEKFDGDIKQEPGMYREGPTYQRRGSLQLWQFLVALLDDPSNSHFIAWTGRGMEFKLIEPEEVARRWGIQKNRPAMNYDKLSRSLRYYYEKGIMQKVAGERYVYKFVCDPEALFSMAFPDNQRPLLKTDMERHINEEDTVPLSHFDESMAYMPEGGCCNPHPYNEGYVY
sequence,measurement,setting,value
TGAATG,binding signal,FLI1,"1.16 fold enrichment (6-mer frequency, TF over GST control)"
same,binding signal,ELK1,"1.28 fold enrichment (6-mer frequency, TF over GST control)"
same,binding signal,GABPA,"1.17 fold enrichment (6-mer frequency, TF over GST control)"
same,binding signal,ERG,"1.21 fold enrichment (6-mer frequency, TF over GST control)"
same,binding signal,ELF1,"1.2 fold enrichment (6-mer frequency, TF over GST control)"
same,binding signal,EHF,"1.19 fold enrichment (6-mer frequency, TF over GST control)"
same,binding signal,SPI1,"1.26 fold enrichment (6-mer frequency, TF over GST control)"
same,binding signal,SPIB,"1.23 fold enrichment (6-mer frequency, TF over GST control)"
same,binding signal,ELK3,"1.09 fold enrichment (6-mer frequency, TF over GST control)"
same,binding signal,FEV,"1.19 fold enrichment (6-mer frequency, TF over GST control)"
same,binding signal,ETV5,"1.1 fold enrichment (6-mer frequency, TF over GST control)"
same,binding signal,HSF1,"1.15 fold enrichment (6-mer frequency, TF over GST control)"
same,binding signal,SPIC,"1.03 fold enrichment (6-mer frequency, TF over GST control)"
same,binding signal,ELF4,"1.16 fold enrichment (6-mer frequency, TF over GST control)"
same,binding signal,ELK4,"1.2 fold enrichment (6-mer frequency, TF over GST control)"
same,binding signal,ETV2,"1.37 fold enrichment (6-mer frequency, TF over GST control)"
same,binding signal,ELF3,"1.08 fold enrichment (6-mer frequency, TF over GST control)"
same,binding signal,ETV1,"1.14 fold enrichment (6-mer frequency, TF over GST control)"
